Results taken from PubChem BioAssay (NCI).
The panel holds about 79,000 compounds, 15% with a hit somewhere; the sample as a whole holds those more often. Calls of active or inactive are those of the source. Rule as the data show it: active = growth inhibition above about 70%; inactive = the rest.

Experiment: NCI Yeast Anticancer Drug Screen. Data for the mec2-1 strain (AID 157)
Conditions: S. cerevisiae mec2-1 strain, at 33.0 µM, active compounds read high
How it was run: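 mec2-1 yeast strain, carrying an alteration in DNA damage repair or cell cycle control, was exposed to compounds; growth inhibition was measured relative to vehicle-treated controls.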

| SMILES | growth inhibition |
| --- | --- |
| CCC/C(Cl)=N\OC(=O)Nc1cccc(C(F)(F)F)c1 | 20% (inactive) |
| [O-][n+]1c2ccc(O)cc2nc2ccc(Cl)cc21 | 41% (inactive) |
| Clc1ccccc1C1OC1c1ccccc1Cl (stereo not given) | -75% (inactive) |
| c1ccc2c(c1)c1ncccc1c1nccnc21 | 2% (inactive) |
| CC(=O)Nc1ccc2c(c1)C(=Nc1ccc(C(=O)O)cc1)c1ccccc1-2 | 22% (inactive) |
| COc1ccc(OC)c2cc3ccccc3cc12 | 21% (inactive) |
| COc1cc(C2c3cc4c(cc3OC(NNc3ccccc3)C2C)OCO4)cc(OC)c1OC (stereo not given) | 63% (inactive) |
| O=C1c2cc([N+](=O)[O-])ccc2-c2cccc(F)c21 | 23% (inactive) |
| CCCCCCCCCCCC(=O)N(C)C | 34% (inactive) |
| CCCCCCCCCCCC1=C(O)C(=O)C=C(O)C1=O | 94% (active) |
| Cc1ccc(CSC(N)=Nc2ccccc2)cc1C | 1% (inactive) |
| CCCCCCCCCCC1CCC(=O)O1 (stereo not given) | 8% (inactive) |
| O=[N+]([O-])c1cc(CCl)ccc1CCl | 93% (active) |
| Nc1ccc2c(c1)C(=O)c1cccc(N)c1C2=O | 64% (inactive) |
| CCCCCCCCCCNC(=O)OCC | 7% (inactive) |
| CC1=C(C)Cc2c(O)ccc(O)c2C1 | -4% (inactive) |
| COc1ccc2c(c1)C(=O)c1ccccc1C2 | 6% (inactive) |
| CCC(=O)OCCn1c2nc(=O)[nH]c(=O)c-2nc2cc(C)c(C)cc21 | -4% (inactive) |
| O=C(OCCN1CCCCCC1)C(c1ccsc1)C1CCCCC1 (stereo not given) | 27% (inactive) |
| Oc1c(Br)cc(Br)cc1C1CCCCC1 | 96% (active) |
